Among all 5,500 compounds or so, about 2,000 (36%) were called active. Another 18% or so got no clear call; they are omitted. No stated cut-off is given here; in the data, active means normalized growth mostly below about 0.91 (no sharp cut-off); inconclusive means no clear call, values can overlap the other calls; inactive means mostly above about 0.92. This is one part of the list.
Experiment: chemical genetic growth profiling, strain panel (AID 1159580);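 further: tested at 20 µM; growth read once vehicle control cultures reached saturation at 30 °C; 1 = growth at the plate median or of vehicle wells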
Details: S. cerevisiae deletion strains, growth OD

Measured: normalized growth

CC1CCN(CC[C@H]2CCCN2S(=O)(=O)c2cccc(O)c2)CC1
inactive: locus YAL040C, strain CLN3, stronger effect = lower value 0.99 | locus YCL061C, strain MRC1 (second series), stronger effect = lower value 1 | locus YDR363W, strain ESC2, stronger effect = lower value 0.986 | locus YER002W, strain NOP16, stronger effect = lower value 0.989 | locus YGR078C, strain PAC10, stronger effect = lower value 1.02 | locus YMR263W, strain SAP30, stronger effect = lower value 1 | locus YMR307W, strain GAS1, stronger effect = lower value 1.03 | locus YNL128W, strain TEP1, stronger effect = lower value 1.01 | locus YNL175C, strain NOP13, stronger effect = lower value 1.01 | locus YNL197C, strain WHI3, stronger effect = lower value 1.01 | locus YNL224C, strain SQS1, stronger effect = lower value 1 | locus YNL322C, strain KRE1, stronger effect = lower value 0.984 | locus YOR083W, strain WHI5 (second series), stronger effect = lower value 1.03
